Source: PubChem BioAssay
Compounds with a hit are over-represented: about 8% of the library has one in this group of screens.
SW480 rerep: induces DNA re-replication in SW480 colon adenocarcinoma cells; SW480 DNA re-replication, Hoechst DNA content imaging, 48 h; Potency, µM (top dose mostly 46.1 µM), without a hit: top-dose re-replication activation, hits mostly activators; hit rate 1.8% among 340,000; further: % of control where 0% means no effect; nearly all actives have a fitted effect of over 55% in size
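First, 250 cells per well were seeded. Next, compound or vehicle (23 nL) was pinned in, plates sat 48 hr at 37 C. Finally Hoechst was added for 40 min before fluorescence scanning.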
MCF10A rerep: inducers of DNA re-replication in MCF 10A breast cells; MCF 10A DNA re-replication, Hoechst nuclear intensity, 48 h; Potency, µM (highest dose often 46.1 µM), without a hit: top-dose activity, positive = re-replication, hits mostly activators; hit rate 2.9% among 350,000; AID 624296; further: % of control where 0% means no effect; nearly all actives have a fitted effect of over 50% in size
HT1080-NT tox: kills 2HG-producing HT-1080-NT fibrosarcoma cells. HT-1080-NT fibrosarcoma viability, CellTiter-Glo ATP luminescence, 48 h. hit rate 1.6% among 360,000. Potency, µM (top dose mostly 46.1 µM), for inactives: top-dose activity, negative = less viability, hits mostly cytotoxic;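 further: NT is the 2HG producing partner of a matched IDH1 knockdown line; 0% = DMSO-treated cells and -100% = media-only wells without cells; nearly all actives have a fitted effect of over 55% in size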
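Luminescent CellTiter-Glo readout after 48 hours of compound exposure at 37 degrees C defined viability of HT-1080-NT cells. Activity was normalized to DMSO wells and cell-free media wells; concentration-response curves were fitted and assigned curve classes.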
KB-V1 cytotox: KB-V1 MDR subline cytotoxicity; KB-V1 MDR cells viability, CellTiter-Glo, 72 h; Potency, µM (top dose mostly 46.1 µM), hits mostly cytotoxic; hit rate 3.4% among 400,000; further: on the % scale 0 is the no-effect control and ±100 the full control effect; nearly all actives have a fitted effect of over 60% in size
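Compound-treated KB-V1 multidrug-resistant cells, 72 h, 37 degrees C; viability by CellTiter-Glo. Fitted qHTS curves give the values.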
HT1080 IDH1KD tx: HT-1080 IDH1 knockdown cell toxicity (counter line); HT-1080 IDH1 knockdown viability, ATP luminescence, 48 h; Potency, µM (series often up to 46.1 µM), without a hit: top-dose activity, negative = toxicity, actives largely listed as cytotoxic; hit rate 2% among 360,000; AID 686971;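 further: 0% = DMSO wells and -100% = cell-free medium wells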
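Luminescent ATP read-out (CellTiter-Glo, 10 min at room temperature) after 48 h compound exposure at 37 °C gave viability of IDH1-knockdown HT-1080 cells. Activity was normalised to DMSO and cell-free wells, then fitted as concentration-response curves.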
KB-3-1 tox: kills parental KB-3-1 adenocarcinoma cells; KB-3-1 viability, CellTiter-Glo ATP luminescence, 72 h; hit rate 1.4% among 400,000; AID 1347075; Potency, µM (titrated, usually from 46.1 µM), actives largely listed as cytotoxic; further: on the % scale 0 is the no-effect control and ±100 the full control effect; nearly all actives have a fitted effect of over 60% in size
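Here the drug-naive KB-3-1 line serves as comparator for MDR sub-line selectivity; cells received compound titrations, 72 h at 37 °C, then CellTiter-Glo readout.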
Numbers without * were called inactive; i = inactive; ? = inconclusive; / = not tested or not shown. The call rests on the fitted dose curve; in most records, active means well fitted curve in the direction sought with a large enough effect; inconclusive means small, poorly fitted or top-dose-only effect, or another doubt; inactive means no such curve, though single readings can be large; an effect the other way counts as inactive or inconclusive. Potency means the concentration at half of the fitted maximal effect.

SMILES	SW480 rerep	MCF10A rerep	HT1080-NT tox	KB-V1 cytotox	HT1080 IDH1KD tx	KB-3-1 tox
N#CC1=C2SCC(O)(c3ccccc3)N2C(=O)CC1c1ccccc1F (centres undefined)	?	23µM*	?	?	16µM*	9.2µM*
Cc1ccccc1NC(=O)Cn1c(=O)n(CCC(=O)N2CCc3ccccc3C2)c(=O)c2ccccc21	/	/	/	i	/	i
CCOc1ccc(N2CC(c3nc(-c4cc(OC)c(OC)c(OC)c4)no3)CC2=O)cc1 (centres undefined)	/	/	/	i	/	i
Fc1ccc(-c2csc(Nc3ccccn3)n2)c(F)c1	-1%	?	?	?	?	18µM*
CCOc1ccc(NC(=O)CSc2ncc3c(n2)-c2ccccc2N(C)S3(=O)=O)cc1	/	/	/	i	/	i
Cc1ccc(NC(=O)c2oc3ccccc3c2NC(=O)C23CC4CC(CC(C4)C2)C3)cc1	/	/	/	?	/	i
N#Cc1c(NC(=O)CSc2nc(N)cc(=O)[nH]2)sc2c1CCCCCC2	-4%	26%	-8%	?	-5%	?
O=C(NCCN1C(=O)S/C(=C\c2ccc(Cl)c(Cl)c2)C1=O)c1ccc2c(c1)C(=O)N(Cc1ccncc1)C2=O	-2%	16µM*	?	i	-17%	i
Clc1nc2c(-c3ccccc3)nnn2c2ccccc12	?	3.7µM*	-17%	i	-26%	?
O=C(CSc1ccc(-c2nc3ccccc3[nH]2)cn1)Nc1ccc(S(=O)(=O)N2CCCC2)cc1	-19%	-51%	-13%	?	-6%	i
Cc1nc2cccnc2n1C1CCN(C(=O)Nc2ccccc2C(F)(F)F)CC1	/	/	/	i	/	i
Cc1ccc(NC(=O)Cc2ccc(-n3c(C)nc4cccnc43)cc2)c(Cl)c1	/	/	/	5.8µM*	/	18µM*
CCc1ccc(-c2cc(C(=O)N/N=C/c3ccccn3)[nH]n2)cc1	-5%	?	-28%	i	-21%	i
Cc1cccc(C2NC(=O)c3ccccc3N2)c1 (centres undefined)	16µM*	15µM*	?	?	?	13µM*
COc1ccc(CCNC(=O)CCCn2c(=O)c3ccccc3n(CC(=O)Nc3cccc(C)c3)c2=O)cc1OC	/	/	/	i	/	i
COCc1nc2ccccc2n1CCOc1cccc(C)c1	/	/	/	i	/	i
CCOc1ccc(NC(=O)COc2cccc3cccnc23)cc1S(=O)(=O)N1CCCC1	/	/	-14%	21µM*	?	?
O=C(Nc1ccc(Oc2ccccc2)nc1)C1CCCCN1Cc1ccco1 (centres undefined)	2.9µM*	1.8µM*	?	?	?	i
Cn1cc(C(=O)NCCc2ccccc2)c(=O)c2cc(S(=O)(=O)N3CCCCC3)ccc21	/	/	/	i	/	?
C[C@]1(O)CC(=O)C=C[C@H]1Nc1ccccc1	?	?	21µM*	i	?	?
Cc1csc(C(C#N)C(=O)c2cc3ccccc3o2)n1 (centres undefined)	9%	19%	?	21µM*	?	?
CCOC(=O)Cn1c(=O)n(C2CCCCC2)c2nc(-c3ccc(OCC)cc3)nc(C(N)=O)c21	/	/	/	?	/	18µM*
COc1ccccc1-c1nc2ccccc2nc1-c1ccccc1	1%	?	-1%	i	-1%	i
Cc1ccc(N(CC(=O)Nc2cc(C)cc(C)c2)S(=O)(=O)c2c(C)noc2C)cc1	?	?	18µM*	?	?	?
Cc1ccc2c(c1)N(C(=O)N1CCC(C(=O)NCc3ccccc3C)CC1)CC(C)O2 (centres undefined)	/	/	/	i	/	i
SMILES	SW480 rerep	MCF10A rerep	HT1080-NT tox	KB-V1 cytotox	HT1080 IDH1KD tx	KB-3-1 tox
Cc1cc(C(=O)OCC(=O)NNC(=O)c2cccs2)ccc1[N+](=O)[O-]	12µM*	?	11%	i	2%	i
CC(C)NC(=O)Cn1c(SCC(=O)N2CCc3ccccc3C2)nc2ccccc21	-1%	2%	14%	12µM*	8%	i
CCC(C(=O)Nc1nccs1)c1ccccc1 (centres undefined)	-3%	0%	2%	i	1%	i
O=C(N/N=C/c1c(O)ccc2ccccc12)c1cccnc1	0.82µM*	?	?	?	?	?
COc1cc(N)ccc1Nc1c2ccccc2nc2ccccc12	/	/	?	i	23µM*	i
C=CCOc1ccc(C2CC(C)=NN2c2ccccc2)cc1 (centres undefined)	?	21µM*	13%	?	13%	i
CC(C)(Oc1ccc(Br)cc1)C(=O)N1CCc2ccccc21	-6%	?	11%	21µM*	-19%	i
Cc1ccc(N(CCCCN2C(=O)c3ccccc3C2=O)C(=O)c2cccc([N+](=O)[O-])c2)cc1	9%	20%	-9%	18µM*	-19%	i
COc1ccc(CCNC(=O)CCCCn2c(=O)c3ccccc3n(Cc3cccc(C)c3)c2=O)cc1OC	/	/	/	i	/	i
O=C(Nc1ccc(F)c(Cl)c1)C1CCN(c2ncnc3c2nc2n3CCCCC2)CC1	?	-1%	0%	?	6%	i
COc1ccc(-c2nnc(-c3cccs3)o2)cc1OC	-11%	-3%	-2%	6.5µM*	-22%	i
Cc1ccc(C(=O)NCCCn2ccnc2)cc1[N+](=O)[O-]	-4%	1%	-12%	i	?	i
O=Nc1ccc(/C=C/c2ccnc3ccccc23)cc1	/	/	/	i	/	i
COc1ccc(C2CC(=O)Nc3c2c(=O)n(C)c2nc4ccccc4n32)cc1 (centres undefined)	/	/	/	i	/	i
O=C(/C=C\Nc1ccc2c(c1)OCO2)c1ccc(Cl)s1	-8%	3%	-19%	i	?	i
Cc1nn(-c2ccccc2)c2c1N(CC(=O)N1CCN(c3ccc(F)cc3)CC1)C(=O)CS2	/	/	/	i	/	i
COc1ccc(-c2cccc(-c3cc(=O)oc4cc(OC)cc(OC)c34)c2)cc1	0.23µM*	0.21µM*	?	1.2µM*	0.58µM*	0.65µM*
CCn1nc(NC(=O)c2ccccc2)c2cc3cccc(C)c3nc21	12µM*	6.5µM*	-18%	i	-29%	i
CCOC(=O)N1CCN(C(=O)c2ccc3c(c2)NC(=O)/C(=C\c2cccc(C)c2)S3)CC1	26%	18µM*	-4%	?	1%	?
